Data from PubChem BioAssay AID1619 (SRMLSC, 2009).
The campaign covered roughly 220,000 compounds. About 830 (0.38%) were called active.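 The calls were made as follows: active = compound inhibiting the enzyme by more than half at any dose during confirmatory dose-response retesting; inconclusive = strong single-dose inhibitors picked by rank but not retested; inactive = the rest.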 These entries were drawn from the full list. Measured potencies and affinities stand elsewhere.

Target: Leucine aminopeptidase (Plasmodium falciparum (isolate 3D7)) (UniProt Q8IL11)
Sequence (Q8IL11 whole entry, looked up): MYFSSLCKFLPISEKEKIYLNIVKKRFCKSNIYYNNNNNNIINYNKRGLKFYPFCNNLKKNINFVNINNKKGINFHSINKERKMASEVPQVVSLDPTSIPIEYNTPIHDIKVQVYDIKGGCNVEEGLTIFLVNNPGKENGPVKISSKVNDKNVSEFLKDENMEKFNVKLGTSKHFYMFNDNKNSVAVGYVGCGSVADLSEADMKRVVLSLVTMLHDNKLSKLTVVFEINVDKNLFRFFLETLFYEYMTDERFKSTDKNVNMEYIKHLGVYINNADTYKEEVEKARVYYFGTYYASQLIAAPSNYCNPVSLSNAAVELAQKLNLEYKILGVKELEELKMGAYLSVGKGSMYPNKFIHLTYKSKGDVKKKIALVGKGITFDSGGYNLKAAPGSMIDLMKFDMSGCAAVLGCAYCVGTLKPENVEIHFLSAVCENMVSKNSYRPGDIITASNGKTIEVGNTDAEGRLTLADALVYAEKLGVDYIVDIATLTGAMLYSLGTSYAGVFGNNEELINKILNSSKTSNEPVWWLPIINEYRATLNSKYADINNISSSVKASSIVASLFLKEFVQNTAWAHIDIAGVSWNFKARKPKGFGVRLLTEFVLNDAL
Test: P. falciparum M17LAP inhibitors, primary screen, biochemical, fluorogenic H-Leu-NHMec substrate, 1536-well (AID 1619);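 also: plate controls were full reaction with DMSO carrier for no effect and no enzyme background for full effect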
Conditions: recombinant M17LAP, H-Leu-NHMec fluorogenic kinetic assay; at 30 µM; hits give high values

inhibition, inactive:
CCC(c1nnnn1Cc1cccs1)N1CCN(C(=O)c2ccco2)CC1 (stereo not drawn) 16.8%, COc1ccc(CC(=O)O/N=C(\N)c2ccncc2)cc1 -0.41%, COc1ccc(-n2nc(C(=O)N3CCN(Cc4ccc5c(c4)OCO5)CC3)c3ccccc3c2=O)cc1 6.93%, Cc1nc(Nc2ccc(S(=O)(=O)N3CCCCC3C)cc2)c2nnn(Cc3ccccc3)c2n1 (stereo not drawn) 9.37%, COc1ccc(NC(=O)c2ccc(NCCN3C(=O)CCC3=O)c([N+](=O)[O-])c2)cc1 4.32%, COC(=O)c1ccccc1NC(=O)CSc1nc(O)c(-c2ccccc2)c(=O)[nH]1 5.3%, CSCC[C@@H](C(=O)O)N1Cc2ccccc2C1=O 5.39%, O=C(O)C(Cc1ccccc1)N1Cc2ccccc2C1=O (stereo not drawn) -1.49%, CCN(Cc1ccccc1)C(=O)Cn1c(=O)n(CC(=O)NCc2ccco2)c(=O)c2sccc21 -1.64%, CCN(C(=O)CSc1nnc2ccccn12)c1c(N)n(Cc2ccccc2)c(=O)[nH]c1=O 12.8%, N#C/C(=C\c1ccc(Cl)cc1)c1nc2ccccc2o1 8.5%, COc1ccc(/C=C(\CC(=O)O)c2nc3ccccc3o2)cc1 48.7%, COc1ccc(/C=C/C(=O)NCCC(=O)N2CCCN(C)CC2)cc1 0.13%, Fc1ccccc1Nc1nc(-c2ccncc2)nc2ccccc12 0.48%, Cc1cc(C(=O)NC(Cc2ccccc2)C(=O)O)c(C)o1 (stereo not drawn) -7.27%, CSCCC(NC(=O)c1cc(C(C)(C)C)oc1C)C(=O)O (stereo not drawn) 20.9%, O=C(C[n+]1ccc(/C=N/O)cc1)N(Cc1ccccc1)Cc1ccccc1 4.35%, COCCNC(=O)C(C)OC(=O)c1cc2sccc2n1C (stereo not drawn) 3.75%, CC(=O)Nc1ccc(S(=O)(=O)Nc2nc3ccccc3nc2Sc2nncn2C)cc1 -11.7%, Cn1cnnc1Sc1nc2ccccc2nc1NS(=O)(=O)c1ccccc1 53.8%, Cc1[nH]n(-c2cccc3ccccc23)c(=O)c1/C=N/NC(=O)c1cccc([N+](=O)[O-])c1 11.1%, CCSc1nnc(NC(=O)C2CC2c2ccccc2)s1 (stereo not drawn) 15%, CCSc1nnc(NC(=O)C2CCCCC2C(=O)O)s1 (stereo not drawn) 48.8%, CCSc1nnc(NC(=O)C2CCCCC2)s1 1.5%, CCSc1nnc(NC(=O)NC2CCCCC2)s1 -14.6%, CCOC(=O)c1cc(NC(=O)N(CC)C2CCCCC2)c(C)nc1C 1.12%, Cc1cc(C)cc(NC(=O)CSc2nc3c(c(=O)[nH]2)CN(Cc2ccc(F)cc2)CC3)c1 13.5%, Cc1ccc(NC(=O)CSc2nc3c(c(=O)[nH]2)CN(Cc2ccc(F)cc2)CC3)cc1C -0.17%, CSc1nc(=O)n(-c2ccccc2)c(C)c1C(C)=O 2.84%, COc1cccc(NC(=S)N(CCCN2CCCC(C)C2)Cc2cccs2)c1 (stereo not drawn) -0.27%, CCOC(=O)c1c(-c2ccccc2)oc2ccc(O)c(CN(C)C)c12 -6.67%, CCOC(=O)Nc1c2ccccc2nc2ccccc12 -87.5%, COc1ccc(CCNC(=O)C2CC(=O)N(CCc3ccc(C)cc3)C2)cc1OC (stereo not drawn) 5.63%, CCCn1c(SCC(=O)NC2CCCc3ccccc32)n[nH]c1=O (stereo not drawn) -0.96%, C=CCn1c(N)c(C(=O)N2CCN(C)CC2)sc1=S 14%, O=C(O)c1ccc(S(=O)(=O)Nc2ccc(O)c(Sc3nc4ccccc4s3)c2)cc1 40.7%, O=C(O)c1cccc(S(=O)(=O)Nc2ccc(O)c(Sc3nc4ccccc4s3)c2)c1 42.9%, CCOc1ccc(Nc2nc3ccccc3c(=O)s2)cc1 4.25%, COc1cccc(Nc2ccc(Nc3cccc(OC)c3)nn2)c1 -1.13%, CCOc1ccc(NC(=O)Nc2nnc(CC)s2)cc1 9.94%, COc1cccc(Nc2nc3ccc(OC)cc3s2)c1 14.2%, O=C(CSc1ccc(Cl)cc1)N1CCC(c2nc3ccccc3s2)CC1 1%, CCn1c(SCC(=O)N(C)c2c(N)n(Cc3ccccc3)c(=O)[nH]c2=O)nc2ccccc21 -11.8%, Cc1c(C(=O)NCc2ccccc2)c(-c2ccccc2)nn1-c1ccccc1 6.71%, O=C(COc1ccccc1Cl)N1CCN(c2ncccn2)CC1 5.76%, O=C(O)CSc1nc(C(F)(F)F)cc(=O)n1-c1ccccc1 -6.87%, COCCCNC(=O)c1ccc(Cn2c(=O)c3ccccc3n(CC(=O)NCc3ccco3)c2=O)cc1 -3.96%, CCN(CC)c1ccc(NC(=O)CSc2nc3ccccc3c(=O)n2-c2cc(S(=O)(=O)N(C)C)ccc2C)cc1 -13%, Clc1ccccc1Nc1ncnc2c1nnn2Cc1ccccc1 5.79%, CC(=O)Oc1ccc(C(=O)[C@H]2[C@H]3C(=O)N(c4ccc(C)cc4)C(=O)[C@H]3[C@@H]3C=CC=NN32)cc1 14.6%, c1ccc(CNc2ncnc3nc[nH]c23)cc1 45.1%, COc1ccccc1CNc1ncnc2nc[nH]c12 6.16%, COc1cc2c(cc1OC)CN(C(=S)Nc1ccc(Cl)cc1)CC2 1.81%, CC1CN(C(=O)N2CCOCC2)CCN1C(=O)N1CCOCC1 (stereo not drawn) -0.08%, CCOC(=O)c1cc(-c2csc(-c3ccc(C(F)(F)F)cc3)n2)on1 -0.99%, C=CCNC(=O)/C(=C\C=C\c1ccccc1)NC(=O)c1ccccc1Cl -0.22%, O=C(NCCCO)/C(=C\C=C\c1ccccc1)NC(=O)c1ccccc1Cl 18.5%, CCc1ccc(C(=O)CSc2nc3cc(S(=O)(=O)N4CCOCC4)ccc3n2CC)cc1 16.6%, O=C(CCSc1ccccc1)NCCSCc1ccco1 22.2%, Cc1oc2c(C)c(O)ccc2c(=O)c1-c1nncn1-c1ccccc1 5.69%, CCOC(=O)c1oc2c(C)c(O)ccc2c(=O)c1-c1nncn1-c1ccccc1 17.4%, CSc1cccc(NC(=O)C2CCN(S(=O)(=O)c3ccc(F)cc3)CC2)c1 -0.52%, COc1cccc(C(=O)NCC2CCN(c3ccc(S(=O)(=O)N4CCOCC4)cc3)CC2)c1 4%, CN(C)S(=O)(=O)c1ccc(C(=O)NC(=O)CSc2ccccc2)cc1 6.97%, CC1=NNC(=O)C1CC(=O)N/N=C/c1cccs1 (stereo not drawn) 5.62%, CC1=NNC(=O)C1CC(=O)N/N=C/c1ccncc1 (stereo not drawn) -2.88%, C/C(=N\NC(=O)C1=NNC(=O)C1C)c1cccs1 (stereo not drawn) 24.2%, CC1=NNC(=O)C1CC(=O)N/N=C/c1ccc(C)o1 (stereo not drawn) 5.16%, Cc1ccc(/C=C/C(=O)NCCCc2ccccc2)cc1 -0.31%, CCc1ccccc1NC(=O)CC1S/C(=N\c2nccs2)N(CC)C1=O (stereo not drawn) 0.04%, COc1cc(NC(=O)CSc2nnc3c(C)cc4c(C)ccc(C)c4n23)c(C(=O)O)cc1OC 3.38%, COc1ccc2cc(C)c(SCC(=O)Nc3cc(C)on3)nc2c1 -7.8%, CCc1cc2cc3c(cc2nc1SCC(=O)Nc1cc(C)on1)OCO3 7.57%, CCc1cc2ccc(C)cc2nc1SCC(=O)Nc1c[nH]c(=O)[nH]c1=O 21.2%, CCc1ccc2c(c1)cc(C)c1nnc(SCC(=O)Nc3cc(OC)c(OC)cc3C(=O)O)n12 7.71%, CCc1cc2ccc(C)cc2nc1SCC(=O)Nc1cc(C)on1 -2.5%, Cc1ccc2cc(C)c(SCC(=O)Nc3ccc(S(=O)(=O)N4CCCC4)cc3)nc2c1 -14.9%, CCc1cc2cc3c(cc2nc1SCC(=O)Nc1nccs1)OCO3 -1.06%, Cc1ccccc1OCCCCn1c(CO)nc2ccccc21 5.4%, CN(Cc1ccccc1)C(=O)Cn1c(=O)oc2cc(S(=O)(=O)NCc3ccccc3)ccc21 -8.79%, Nc1cc(=O)[nH]c(SCC(=O)Nc2ccc(S(=O)(=O)N3CCCCC3)cc2)n1 10.7%, CCOc1ccc(N2C(=O)CC(NCCc3ccncc3)C2=O)cc1 (stereo not drawn) 3.75%, CN1CC(=O)N(CCOc2ccccc2)C1=O 5.27%, CN1CCN(c2ccccc2NC(=O)c2cccc([N+](=O)[O-])c2)CC1 -3.18%, C/C(=N/NC(=O)Cn1nc2ccccc2n1)c1ccc(F)cc1 13.8%, CC(C)c1nc(SCC(=O)N2CCCc3ccccc32)c2c(=O)n(C)c(=O)n(C)c2n1 -8.79%, Cc1c(CN2CCC(CO)(CC3CCCCO3)CC2)cnn1C (stereo not drawn) -3.19%, Cc1ccc(OCC(=O)N2N=C(C(F)(F)F)CC2(O)C(C)(C)C)cc1C (stereo not drawn) -0.9%, CCCCSc1nc(O)cc(=O)n1CC 16%, CCOC(=O)c1sc(NS(=O)(=O)c2ccccc2)nc1C 23.4%, Cc1ccc(S(=O)(=O)Nc2nc(C)c(C(=O)NN)s2)cc1 18.9%, Cc1ccc(C(=O)Nc2ccc(F)cc2)o1 7.81%, O=C(Nc1ccc2c(c1)OCCO2)C1CC1c1ccccc1 (stereo not drawn) -1.74%, O=C(Nc1ccc2c(c1)OCCO2)C1CCC1 -5.9%, CC1=C(C)CC(C(=O)Nc2ccc3c(c2)OCO3)C(C(=O)O)C1 (stereo not drawn) 8.14%, O=C(Nc1ccc2c(c1)OCCO2)NC1CCCCC1 53.6%, O=C(O)CCCCCNS(=O)(=O)c1ccc2c(c1)OCCO2 -3.71%, O=C(O)CCNc1ccc2c(c1)OCCO2 13.7%
